Over roughly 33,000 sequences, “E-score (-0.5 to 0.5)” has its median near -0.021; the highest 2% begin near 0.32. This excerpt belongs to a sample that is enriched for the highest values.
target: T1, Zap1 (UniProt P47043); assay: PBM E-score (8-mer binding enrichment) (E-score (-0.5 to 0.5)); higher = stronger / more preferred TF binding; details: protein concentration: 200 nM; construct: GST-full length
T1 sequence: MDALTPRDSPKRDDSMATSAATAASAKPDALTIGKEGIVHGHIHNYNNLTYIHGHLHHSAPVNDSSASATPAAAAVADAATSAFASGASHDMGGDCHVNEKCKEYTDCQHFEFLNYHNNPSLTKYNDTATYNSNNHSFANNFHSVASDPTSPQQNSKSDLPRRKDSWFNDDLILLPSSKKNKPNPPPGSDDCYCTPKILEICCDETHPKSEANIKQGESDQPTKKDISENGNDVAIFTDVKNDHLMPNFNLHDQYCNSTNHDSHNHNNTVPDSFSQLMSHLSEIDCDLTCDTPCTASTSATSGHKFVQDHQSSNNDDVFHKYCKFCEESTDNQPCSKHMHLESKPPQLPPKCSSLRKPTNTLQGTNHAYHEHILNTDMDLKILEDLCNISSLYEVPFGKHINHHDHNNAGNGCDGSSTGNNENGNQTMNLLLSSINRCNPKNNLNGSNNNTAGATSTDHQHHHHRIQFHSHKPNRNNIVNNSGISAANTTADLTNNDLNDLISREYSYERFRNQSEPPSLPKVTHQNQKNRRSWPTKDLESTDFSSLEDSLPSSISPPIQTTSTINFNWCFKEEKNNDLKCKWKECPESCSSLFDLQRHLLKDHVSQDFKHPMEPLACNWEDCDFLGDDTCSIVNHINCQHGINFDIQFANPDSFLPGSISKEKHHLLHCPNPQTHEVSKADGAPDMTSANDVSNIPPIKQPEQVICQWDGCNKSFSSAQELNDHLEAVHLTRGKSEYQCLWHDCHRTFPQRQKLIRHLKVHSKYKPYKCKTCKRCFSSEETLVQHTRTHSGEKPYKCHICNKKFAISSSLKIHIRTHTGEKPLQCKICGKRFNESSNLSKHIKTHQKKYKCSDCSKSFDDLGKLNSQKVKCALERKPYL
Experimental: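 Universal 'all 10-mer' protein binding microarrays (Agilent AMADID 015681) probed with GST-tagged S. cerevisiae TFs (full-length or DBD) made by in vitro transcription/translation (PURExpress), about 100-200 nM. Bound TF was detected with fluorescent anti-GST. Each ungapped 8-mer (which stands for itself and its reverse complement) is scored by the PBM enrichment score (E-score), a modified Wilcoxon-Mann-Whitney statistic from -0.5 to +0.5, computed with the Universal PBM Analysis Suite. Scale: above 0.35 generally sequence-specific binding.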

Row | Sequence | PBM E-score
1 | GAGGTTAA | 0.429
2 | AATGAAGT | 0.0905
3 | AACGTACT | 0.0257
4 | TAGCTCGA | 0.0239
5 | CGGTTACG | 0.401
6 | ACTCTCGG | 0.0208
7 | CATCAGCG | -0.182
8 | ACCACCGA | 0.172
9 | GCATACCC | 0.344
10 | CAAGGGCC | 0.0489
11 | AGAACCAC | 0.285
12 | ACCTCTAG | 0.411
13 | AACGAGAG | -0.138
14 | AACCGCGC | 0.24
15 | AACTGTTG | -0.147
16 | CAGCCAAG | -0.242
17 | GCTCGAGC | -0.169
18 | CATGAAAC | 0.0838
19 | AACCTACG | 0.123
20 | ACCGGTTA | 0.372
21 | GAGGTTGA | -0.00385
22 | ACATTCAG | -0.0921
23 | AGGGTACA | 0.337
24 | CAACCGTA | 0.0143
25 | GAGGGTAA | 0.264

Row | Sequence | PBM E-score
26 | GTGGGGTA | 0.368
27 | CATCCAGC | -0.108
28 | ATATAACC | 0.456
29 | CTCTACGA | -0.0991
30 | GAAGGAGA | -0.122
31 | AAGTTACA | 0.169
32 | CCTTAAGC | 0.0365
33 | ACCCTGCA | 0.394
34 | AATGGTTC | 0.246
35 | ACAAGCCG | -0.223
36 | AAACCTAG | 0.051
37 | TAGGGTAA | 0.396
38 | AAAGGTTG | 0.336
39 | ACATAACT | 0.149
40 | GCCCTACC | 0.0168
41 | AGGGGTTC | 0.173
42 | CCTTATAG | 0.262
43 | CAAGGCGC | -0.141
44 | AAAAACTA | 0.175
45 | ACGACCCA | 0.2
46 | ACGCTTGA | 0.0154
47 | CGTGACGC | -0.134
48 | ACACTGAA | 0.111
49 | ATTATACA | 0.0605
50 | GTATAGCA | -0.104

Row | Sequence | PBM E-score
51 | CCCAACCA | 0.123
52 | AAAGGGCT | 0.00434
53 | CCTGGTGA | 0.0199
54 | CATTAACA | 0.0919
55 | GATACCCC | 0.37
56 | GCAAGATA | 0.0727
57 | AGCGGTTC | 0.164
58 | AACCATAC | 0.159
59 | AACCAAGT | 0.271
60 | CGTCATGA | 0.0742
61 | CGTTAAGA | -0.0174
62 | CAAGGTAG | 0.303
63 | TACCTTAA | 0.296
64 | CGGAATCA | -0.0619
65 | CTTGCGAA | 0.139
66 | CCTCTGAA | -0.072
67 | AACCTATG | 0.258
68 | ACCTTTAA | 0.383
69 | ATAACCGC | 0.459
70 | AACCCTTG | 0.444
71 | TAAACCGA | -0.0627
72 | CGCCCAGC | -0.209
73 | CACCTTAA | 0.207
74 | CCCCTAAC | 0.232
75 | ACTAACCG | 0.144

Row | Sequence | PBM E-score
76 | ACTTTAGA | 0.0114
77 | GAGGTACC | 0.432
78 | AGGGTTTG | 0.292
79 | ATGGGCGG | -0.125
80 | CACCCTAA | 0.369
81 | AACTTGAG | -0.143
82 | ACGGGTTG | 0.158
83 | AGAACCAT | 0.184
84 | AAACCCCT | 0.188
85 | ATGGGTCG | 0.0454
86 | GGCTCAGA | -0.101
87 | TAGATATA | 0.172
88 | AGTGGTTG | 0.312
89 | AATAACAT | 0.0801
90 | GATAACGC | -0.11
91 | GGTCCTAC | -0.105
92 | CGTGGTAA | 0.0908
93 | GCAGCCCC | -0.0536
94 | GAATGGCC | 0.188
95 | AGACAAAC | -0.0937
96 | GGCAACCA | 0.116
97 | ATTGGTTA | 0.402
98 | GCATAAGC | -0.0977
99 | CTTAGACC | -0.0476
100 | AGCCTACT | -0.212

Row | Sequence | PBM E-score
101 | CGGTTGTC | 0.279
102 | CAGCAGAA | -0.0338
103 | AGCGAATC | -0.083
104 | ACAGTAGG | -0.209
105 | AAGGTAAG | 0.0248
106 | CCATGACG | 0.0693
107 | CGTTATTA | 0.114
108 | AACCCAAC | 0.282
109 | CCACAAAC | 0.147
110 | CTGGGTAA | 0.185
111 | AGCCCTAG | -0.14
112 | GAGTTGCA | -0.0948
113 | CAGAGATC | -0.134
114 | CACAGTTC | -0.0558
115 | GCCGCACC | 0.0244
116 | ATAACCCG | 0.442
117 | CGGTTACA | 0.411
118 | ATCCCTTA | 0.0364
119 | ACGACCCT | 0.348
120 | CATGGTTA | 0.415
121 | AGTAATAT | 0.178
122 | CCAAAAGG | 0.337
123 | CAATGTTC | -0.213
124 | CCGTAACC | 0.471
125 | AAACCCTC | 0.175

Row | Sequence | PBM E-score
126 | CAATAACC | 0.468
127 | CTCACATC | -0.0546
128 | AACATGCG | -0.0232
129 | GACCCCAC | 0.243
130 | CGCATACG | -0.12
131 | CCCAAGGG | 0.326
132 | CGAGGTTC | 0.22
133 | GGAGACGA | -0.032
134 | CACGCTAG | -0.21
135 | AAACCCGA | 0.264
136 | CGCCGCGC | -0.0986
137 | ACCATAAC | 0.399
138 | AGCTCGAG | -0.0098
139 | AAGGGTGG | 0.19
140 | CAGGTTCG | -0.158
141 | CGCCTACG | -0.23
142 | ATAGGTAC | 0.36
143 | AGATAACT | -0.118
144 | CTAGGGTC | 0.309
145 | CGGTACAC | 0.0303
146 | TATCTAGA | 0.151
147 | GCTTGACC | 0.214
148 | AGGTATAA | 0.317
149 | ATGAATGG | 0.203
150 | CGGGACAA | -0.0695

Row | Sequence | PBM E-score
151 | ATGGTACC | 0.392
152 | CTGTGGAA | -0.0936
153 | ACCAATCG | 0.0293
154 | GAGGTAAC | 0.365
155 | GACTGAAC | -0.199
156 | ATAGGAAC | 0.0152
157 | CCTTTAAC | 0.352
158 | GCTCTTGA | -0.213
159 | ATAGGGTC | 0.272
160 | GGATACCC | 0.393
161 | AAAAGGAT | 0.0556
162 | CACCCTTA | 0.269
163 | CGTTGGCC | -0.138
164 | GGCCTTCA | 0.167
165 | TGCGCACA | -0.037
166 | AAGGTCGC | 0.193
167 | GGTTATAA | 0.471
168 | AAGGTCTC | 0.162
169 | GATTTAGC | 0.118
170 | CTAGGGTA | 0.411
171 | ACTATAGG | 0.0613
172 | ATGACTCG | -0.115
173 | CAGTAACG | 0.0273
174 | ATGGTTGC | 0.0738
175 | AATAACAA | 0.0521

— the supplement of paper PMC3334620
